# High-throughput results: PubChem BioAssay, National Center for Advancing Translational Sciences (NCATS)
# Most compounds without a hit are left out; they make up all but 2.6% or so of the library.
# GALK inh: GALK (human) enzyme inhibition | Potency, µM (doses to about 57.5 µM), without a hit: at the top dose activity, negative = inhibition, hits mostly inhibitors | recombinant GALK, Kinase-Glo ATP luminescence, 1 h | AID 1347072 | P51570 | 44,000 tested, under 10 active;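 note: plate controls were full GALK reaction for no effect and reaction lacking GALK for full effect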
# Target sequence (P51570 whole entry, looked up): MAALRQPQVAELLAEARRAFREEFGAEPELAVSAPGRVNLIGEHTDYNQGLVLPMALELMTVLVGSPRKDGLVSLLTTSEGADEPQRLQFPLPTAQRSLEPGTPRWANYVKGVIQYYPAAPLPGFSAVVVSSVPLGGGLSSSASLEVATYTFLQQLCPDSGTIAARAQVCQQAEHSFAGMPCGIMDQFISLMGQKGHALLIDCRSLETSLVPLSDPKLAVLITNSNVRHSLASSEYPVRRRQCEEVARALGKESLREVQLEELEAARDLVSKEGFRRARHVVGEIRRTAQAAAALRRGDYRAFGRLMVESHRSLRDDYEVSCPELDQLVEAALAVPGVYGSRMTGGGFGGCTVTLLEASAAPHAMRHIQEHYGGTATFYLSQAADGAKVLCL
#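 5 nM GALK; 35 uM ATP; 100 uM D-galactose; 20 mM HEPES pH 8.0, 5 mM MgCl2, 60 mM NaCl, 1 mM DTT, 0.01% BSA; 1 h RT; Kinase-Glo Plus luminescence.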
# B2AR arrestin ag: beta-arrestin recruitment by human beta2-adrenergic receptor ligands; P07550; HTLA Tango cells, beta-arrestin recruitment, luciferase luminescence, 18 h; Potency, µM (doses to about 46.1 µM), hits mostly activators; 44,000 tested, under 10 active;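 note: potency is the fitted concentration of half-maximal effect; 0% = DMSO and full agonism = EC100 isoproterenol or metaproterenol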
#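 Luminescence read-out: arrestin recruitment to recombinant beta2-AR releases tTA, inducing luciferase. Cells exposed 18 hr at 37 degrees C to up to 46 microM compound; %Activity from corrected signal, concentration-response curves classified by r2, magnitude and efficacy.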
# TSG101-PTAP inh: blocks PTAP binding to human TSG101, validation. Potency, µM (series often up to 115 µM), hits mostly inhibitors. 44,000 tested, under 10 active. Q99816. Fluorescence polarization, FITC-PTAP peptide/Tsg101, 20 min; note: potency is the fitted concentration of half-maximal effect; 0% is about no effect
#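 The Tsg101 binding domain, at 10 uM final, is mixed with compound and a FITC peptide bearing the PTAP motif (50 nM final). After 20 min at r.t., polarization is measured; actives defined by CRC class, efficacy cut-off 60% inhibition.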
# GPR32 ag: GPR32 (DRV1) agonism, beta-arrestin recruitment. activation, % at 76.9 µM. CHO-K1 GPR32 beta-arrestin PathHunter luminescence, 90 min; zero percent set by DMSO-only wells. O75388. hit rate 2.5% among 48,000;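 active = activation of at least 60% and not above a set upper limit, about 1 call in 100 departs from these limits; inconclusive = activation of 40% to 60%, or above that upper limit; inactive = activation under 40%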; note: 0% is about no effect
#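 PathHunter beta-arrestin recruitment in CHO-K1 cells stably expressing ProLink-tagged GPR32. Cells were exposed to compound for 90 min at 37 C, then chemiluminescence was read after 1 h detection at ambient temperature; DMSO served as basal control.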
# GALC G270D act: enhancers of human galactocerebrosidase G270D mutant activity in cells | Potency, µM (top dose mostly 57.5 µM), usual class: activators | AID 1159614 | hit rate 0.1% among 45,000 | 145M-Twi-hGALC-G270D cells, HMU-beta-Gal fluorescence, 48 h | P54803; note: potency is the fitted concentration of half-maximal effect; 0% is about no effect; nearly all actives have a fitted effect of over 65% in size
#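 qHTS, 1536-well; 145M-Twi-hGALC-G270D cells (WT line also made) in DMEM/F12 + 10% FBS; compound incubation on live cells; HMU-β-gal 0.1 mM final, pH 5.2, NaTC; carbonate stop; fluorescence increase = enhanced residual activity.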
# Numbers without * were called inactive; i = inactive; ? = inconclusive; . = no result shown. Unless noted, calls come from the whole dose curve; as a rule, active = well fitted curve in the direction sought with a large enough effect; inconclusive = small, poorly fitted or top-dose-only effect, or another doubt; inactive = no such curve, though single readings can be large; an effect the other way counts as inactive or inconclusive.
SMILES,GALK inh,B2AR arrestin ag,TSG101-PTAP inh,GPR32 ag,GALC G270D act
COc1ccc(C(=O)NCCc2sc(-c3cccc(F)c3)nc2C)cc1,1%,i,i,67*,i
Fc1cccc(NCc2cccn2-c2nnc(N3CCOCC3)s2)c1,-4%,i,i,66*,i
COc1ccccc1C(=O)Nc1nc2n(n1)C(c1ccc(F)cc1)C=C(c1ccc(Cl)cc1)N2 (stereo unspecified),3%,i,i,11,i
O=C(NCCc1csc(-c2cccnc2)n1)c1cccc(C(F)(F)F)c1,0%,i,i,68*,i
COc1ccc(C2c3c(-c4ccc(F)cc4)n[nH]c3C(=O)N2c2ccccc2)cc1OC (stereo unspecified),3%,i,i,1,i
OCc1cnc(SCc2cccc(F)c2)n1Cc1ccc(F)cc1,2%,i,i,89*,i
COc1ccc(NC(=O)CN2C(=O)C(C)(C)c3ccccc32)cc1Cl,2%,i,i,103*,i
O=C(Nc1nnc(SCc2cc(=O)c3ccccc3[nH]2)s1)c1ccccc1,-3%,i,i,33,i
CCCOc1ccc(CC2C(=O)Nc3ccc(Br)cc32)cc1 (stereo unspecified),-1%,i,i,78*,i
Cc1ccc(CNCc2c(C(=O)O)n(Cc3ccc(C)cc3)c3cc(C)ccc23)cc1,4%,i,i,98*,i
N=c1n(CCN2CCCCC2)c2ccccc2n1CC(O)COc1ccccc1 (stereo unspecified),?,i,i,65*,i
CC(C)CC(=O)Nc1ccc(Cl)c(-c2nc3ccccc3[nH]2)c1,0%,i,i,32,i
COC(=O)c1ccccc1NS(=O)(=O)c1cc2c3c(c1)CC(=O)N3CCC2,-8%,i,i,-8,i
Cc1cccc(N2CCN(C(=O)CCNS(=O)(=O)c3ccc4c(c3)CCN4C(=O)C3CC3)CC2C)c1 (stereo unspecified),5%,i,i,?,i
Cc1nc2nncn2c(NCc2ccc(Cl)cc2)c1C,-6%,i,i,76*,i
O=C(CSc1cn(CCNC(=O)c2ccccc2F)c2ccccc12)Nc1ccccc1F,1%,i,i,31,i
COc1ccc(NC(=O)c2cccn2-c2nnc(N3CCCCC3)s2)c(OC)c1,0%,i,i,-17,i
COc1ccc(-c2nc(C)c(CCNC(=O)c3c(F)cccc3F)s2)cc1,1%,i,i,80*,i
COc1ccc(-n2nc3c(N4CCCC(C(=O)NCc5ccc(C)cc5)C4)nnc(C)c3c2C)cc1 (stereo unspecified),-1%,i,i,111*,i
COC(=O)c1c(-c2cccs2)csc1NC(=O)COc1ccc(C(C)C)cc1,-8%,i,i,-23,i
CCc1ccc(CNCc2c(C(=O)O)n(Cc3cccc(F)c3)c3cc(OC)ccc23)cc1,-1%,i,i,109*,i
Cc1cc(Nc2cccc(O)c2)c2cccc(Br)c2n1,6%,i,i,119*,i
CN(Cc1ccccc1)c1ccc(-c2nc(-c3ccccn3)no2)cc1[N+](=O)[O-],-10%,i,i,30,i
CC(Oc1ccccc1)C(=O)Nc1ccccc1C(=O)OCc1cc(=O)n2nc(C(C)C)sc2n1 (stereo unspecified),1%,i,i,-7,i
CC(C)c1ccc(NC(=O)C2CCCN(S(=O)(=O)c3cccc4nonc34)C2)cc1 (stereo unspecified),-9%,i,i,17,i
SMILES,GALK inh,B2AR arrestin ag,TSG101-PTAP inh,GPR32 ag,GALC G270D act
O=C(CSc1cn(CCNC(=O)c2c(F)cccc2F)c2ccccc12)Nc1ccccc1F,-5%,i,i,66*,i
O=C(Cn1ncc2ccc(Cl)cc21)NCc1ccc(F)cc1,3%,i,i,-20,i
COc1ccc(Cn2c(C(=O)O)c(CNCCc3ccco3)c3ccc(OC)cc32)cc1,4%,i,i,1,i
CCOc1cccc(NC(=O)C2CC(=O)N(C)C(=Nc3ccc(OC)cc3)S2)c1 (stereo unspecified),2%,i,i,20,i
O=C1CCCc2c(O)cccc21,.,.,.,-3,i
Cc1ccc(-n2nc(C(=O)Nc3cccc(C#N)c3)c3c4ccccc4n(C)c3c2=O)cc1,8%,i,i,-2,i
CCCCCn1c(=N)n(CC(O)COc2cccc(C)c2)c2ccccc21 (stereo unspecified),4%,i,i,90*,i
Cc1ccc(S(=O)(=O)Nc2nc3n(n2)C(c2ccc(Cl)cc2)C=C(c2ccccc2)N3)cc1 (stereo unspecified),4%,i,i,89*,i
CC1CCN(C(=O)c2cc3c(=O)n(C)c4ccccc4c3s2)CC1,-4%,i,i,-7,i
CC(C)c1cnc2c(c1SCc1cccc(C(F)(F)F)c1)c(=O)n(C)c(=O)n2C,-1%,i,i,-9,i
Cc1ccc(-n2nc3ccc(NC(=O)Cc4ccc(Cl)cc4)cc3n2)cc1,-18%,i,i,21,i
CCc1ccc(-c2cn3c(n2)sc2cc(C(=O)NCCc4ccc(OC)cc4OC)ccc23)cc1,-9%,i,i,-3,i
COc1cc(C2c3c(-c4ccc(C)cc4)n[nH]c3C(=O)N2c2ccc(F)cc2)ccc1O (stereo unspecified),0%,i,i,104*,i
CC1=C(C(=O)Nc2ccc(C)cc2)C(c2ccc(Cl)cc2)n2nnnc2N1 (stereo unspecified),0%,i,i,-3,i
Cc1c(Cl)ccc2sc(N3CCN(C(=O)c4ccco4)CC3)nc12,1%,i,i,85*,i
O=C(NCCn1cc(SCc2ccccc2F)c2ccccc21)c1cccs1,-1%,i,i,67*,i
CCOC(=O)CSc1nc2ccc(NC(=O)COc3ccccc3)cc2s1,7%,i,i,61*,i
Cc1cccc(CNC(=O)CCCN2C(=O)CCn3nc(-c4cn(C)c5ccccc45)cc32)c1,0%,i,i,-8,i
O=C(NCCc1csc(-c2ccc(F)cc2)n1)c1ccco1,1%,i,i,109*,i
CCN(CC)c1ccc(NC(=O)c2cccn2-c2nnc(N3CCCCC3)s2)c(C)c1,1%,i,i,76*,i
CCc1cccc(C)c1Nc1c(-c2ccc(N(C)C)cc2)nc2cnccn12,-7%,i,i,93*,i
Cc1ccc(Cn2c(CO)cnc2SCC(=O)Nc2cccc(F)c2)cc1,0%,i,i,29,i
